Only some compounds are listed: those with a hit (about 2.8% of all), similar ones and a draw of the others.
PI5P4K alpha inh: inhibitors of human PI5P4K alpha; P48426; 1.2% of 330,000 active; AID 652105; max response, %; PI5P4Kalpha enzyme, ADP-Glo luminescence, 60 min; stronger effect = lower value; active = max response of -50% or lower; inconclusive = between -30% and -50%; inactive = -30% or higher; note: value at the top dose of about 77 µM
Target sequence (P48426 whole entry, looked up): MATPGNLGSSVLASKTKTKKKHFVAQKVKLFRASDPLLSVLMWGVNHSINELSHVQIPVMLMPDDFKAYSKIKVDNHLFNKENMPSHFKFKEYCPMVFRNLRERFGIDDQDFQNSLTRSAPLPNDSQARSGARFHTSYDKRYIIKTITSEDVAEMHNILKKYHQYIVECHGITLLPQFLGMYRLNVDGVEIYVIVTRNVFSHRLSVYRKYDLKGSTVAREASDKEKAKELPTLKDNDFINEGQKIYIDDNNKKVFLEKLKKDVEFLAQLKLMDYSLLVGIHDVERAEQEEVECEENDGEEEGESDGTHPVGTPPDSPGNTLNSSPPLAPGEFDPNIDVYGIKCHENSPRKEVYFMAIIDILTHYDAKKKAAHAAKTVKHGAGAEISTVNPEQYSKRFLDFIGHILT
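Enzyme plus substrate dispensed, test compounds pinned in, then ATP (5 microM final) added. After 60 min at RT, ADP-Glo reagent 1 for 45 min and reagent 2 for 30 min preceded luminescence imaging.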
WRN helicase inh-1: WRN helicase (human) inhibition; Q14191; WRN helicase unwinding, fluorescent forked duplex, kinetic; Potency, µM (series often up to 114 µM), actives largely listed as inhibitors; 0.46% of 360,000 active; note: nearly all actives have a fitted effect of over 55% in size
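Primary qHTS, 1536-well format. 20 nM WRN + compound, 15 min RT; start with 100 nM forked fluorophore/quencher duplex, 2 mM ATP (final); kinetic read ex 525/em 598 nm.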
POLI inh: blocks human DNA polymerase iota activity; Q9UNA4; Potency, µM (titrated, usually from 115 µM), hits mostly inhibitors; 1% of 390,000 active; AID 588590; Pol iota fluorescent replication assay, 10 min
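Fluorescent replication assay read twice, at 0 min and 10 min after adding 50 nM (final) substrate. Enzyme (10 nM) and compounds were first incubated 15 min at room temperature; enzyme-free buffer wells were negative controls.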
POLK inh: inhibitors of human DNA polymerase kappa; Q9UBT6; purified Pol kappa, fluorescent DNA synthesis assay, 10 min; Potency, µM (top dose mostly 107 µM), most hits filed as inhibitors; 0.53% of 400,000 active; AID 588579
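Pol kappa 10 nM + cpd, 15 min RT; start w/ substrate 50 nM final; fluorescence kinetic read, 0 and 10 min. Neg ctrl: buffer, no enzyme.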
Pol eta inh: blocks human DNA polymerase eta activity. Q9Y253. recombinant Pol eta, fluorescent DNA replication assay. Potency, µM (series often up to 114 µM), most hits filed as inhibitors. 1.2% of 390,000 active. AID 588591
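Fluorescent replication assay: 50 nM final substrate added after a 15 min room-temperature compound preincubation with 10 nM enzyme. Signal taken at 0 min and again at 10 min.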
POLB inh: blocks human DNA polymerase beta activity. P06746. Pol beta primer extension/strand displacement, fluorescence kinetic. Potency, µM (top dose mostly 114 µM), actives largely listed as inhibitors. 1.3% of 340,000 active. AID 485314
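Enzyme-only controls used 10 nM Pol beta; buffer lacking enzyme served as negative control. Compound preincubated 15 min, then 50 nM substrate added; 0 and 10 min reads at room temperature.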
WRN helicase inh-2: WRN helicase inhibition, cherry-pick retest; shares compounds with WRN helicase inh-1; WRN helicase DNA unwinding, fluorescence kinetic; Potency, µM (highest dose often 57.1 µM), actives largely listed as inhibitors; 63% of 610 active; note: nearly all actives have a fitted effect of over 65% in size
TO displacement: binds DNA, flagged in WRN inhibitor counterscreen; shares compounds with WRN helicase inh-1; thiazole orange DNA binding displacement, fluorescence; Potency, µM (series often up to 57.1 µM), most hits filed as inhibitors; 10% of 610 active; AID 720499;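 note: drop in dye fluorescence marks compound binding to DNA; nearly all actives have a fitted effect of over 60% in size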
BLM counter: BLM helicase inhibition, WRN selectivity check; Recombinant BLM helicase DNA unwinding, red fluorescence; 60% of 610 active; Potency, µM (series often up to 57.1 µM), most hits filed as inhibitors; shares compounds with WRN helicase inh-1; note: nearly all actives have a fitted effect of over 60% in size
ADP-Glo counter: ADP-Glo luciferase interference, PI5P4K counter-screen | Potency, µM (doses to about 76.9 µM), hits mostly inhibitors | ADP-Glo detection counter-screen, luciferase luminescence, no enzyme | shares compounds with PI5P4K alpha inh | 1,100 tested, under 10 active | AID 743285
Large screens that a line does not name were inactive (follow-up assays come after a bar, where shown). Unless noted, calls come from the whole dose curve; as a rule, active = well fitted curve in the direction sought with a large enough effect; inconclusive = small, poorly fitted or top-dose-only effect, or another doubt; inactive = no such curve, though single readings can be large; an effect the other way counts as inactive or inconclusive.

Cc1cc(=O)[nH]c2cc(O)ccc12	none (no result: PI5P4K alpha inh)
COc1ccc(N2CCN(CCCNC(=O)C(=O)c3c(C)n(C)c4ccccc34)CC2)cc1	none
Cc1ccc(-c2ccc(C3C(C#N)=C(N)Oc4n[nH]c(C)c43)o2)cc1 (stereo unspecified)	POLI inh inconclusive (no result: PI5P4K alpha inh)
Nc1ccc(Cn2ccc3c4c(N)nc(N)nc4ccc32)cc1	PI5P4K alpha inh inconclusive, WRN helicase inh-1 16µM, Pol eta inh inconclusive (no result: POLB inh) | WRN helicase inh-2 22µM | TO displacement inactive | BLM counter 14µM
O=C(O)COc1ccccc1/C=N/NC(=O)c1cc(-c2ccc(Cl)cc2)nc2ccccc12	WRN helicase inh-1 inconclusive, Pol eta inh inconclusive | WRN helicase inh-2 inconclusive | TO displacement inconclusive | BLM counter 27µM
Cc1ccc(-c2csc3ncnc(NCCC(=O)O)c23)cc1C	none (no result: PI5P4K alpha inh) | ADP-Glo counter inactive
COCCNC(=O)/C(C#N)=C/c1ccc(O)c([N+](=O)[O-])c1	PI5P4K alpha inh inconclusive
ClCCn1c(CCl)nc2ccc(Cl)cc21	none (no result: POLI inh, POLK inh, POLB inh)
COc1ccc(OC)c2nc3c(C(=O)NCCN(C)C)cccc3nc12	WRN helicase inh-1 13µM, POLI inh inconclusive, POLK inh inconclusive, Pol eta inh inconclusive (no result: POLB inh) | WRN helicase inh-2 14µM | TO displacement 11µM | BLM counter 22µM
O=C1/C(=C\c2ccc(-c3ccccc3Cl)o2)SC(=S)N1CC1CCCO1 (stereo unspecified)	none
COc1cc2nc(NCCCN3CCN(C)CC3)n3nc(-c4ccccc4)nc3c2cc1OC	WRN helicase inh-1 12µM, POLI inh inconclusive, POLK inh inconclusive, Pol eta inh inconclusive, POLB inh 25µM | WRN helicase inh-2 12µM | TO displacement inactive | BLM counter inactive
CCCCN1CC(=O)N2[C@H]3c4ccccc4OC[C@@H]3[C@H](C(=O)OCC)[C@]2(C)C1=O	none (no result: POLB inh)
CN(C)C(=S)NCc1ccccc1	PI5P4K alpha inh -54, WRN helicase inh-1 inconclusive | ADP-Glo counter inactive
CC(C)Cc1ccc(C(C)/C=C2/CCC(CN3CCCCC3)C2=O)cc1 (stereo unspecified)	WRN helicase inh-1 35µM, POLI inh inconclusive, Pol eta inh 22µM (no result: POLB inh) | WRN helicase inh-2 inactive | TO displacement inactive | BLM counter inconclusive
Cc1cc(C)cc(NC(=O)CSc2nc(=O)[nH]c3c2CCC3)c1	none (no result: PI5P4K alpha inh, WRN helicase inh-1)
CC1(C)OC(=O)C(=Cc2ccc(-c3ccc(S(N)(=O)=O)cc3)o2)C(=O)O1	PI5P4K alpha inh -59, WRN helicase inh-1 inconclusive, POLI inh inconclusive, POLK inh inconclusive, Pol eta inh 50µM | WRN helicase inh-2 inconclusive | TO displacement inactive | BLM counter inconclusive
CCn1c(CN2CCCCC2)nc2cc(NC(=O)COc3ccccc3C(C)(C)C)ccc21	none (no result: PI5P4K alpha inh, WRN helicase inh-1)
COc1ccc([N+](=O)[O-])c(S(=O)(=O)c2ccc(Cl)cc2)n1	WRN helicase inh-1 16µM, POLI inh inconclusive | WRN helicase inh-2 inconclusive | TO displacement inactive | BLM counter inactive
CCc1cc(=O)oc2cc(C)c(CN3CCCCC3)c(O)c12	PI5P4K alpha inh -64, WRN helicase inh-1 25µM, POLI inh 7.9µM, POLK inh 18µM, Pol eta inh 14µM, POLB inh 8.9µM | WRN helicase inh-2 inconclusive | TO displacement inactive | BLM counter inconclusive | ADP-Glo counter inactive
O=C(CSc1nc(=O)n2cc(Cl)ccc2n1)Nc1cccc2ccccc12	PI5P4K alpha inh inconclusive, POLI inh inconclusive, Pol eta inh inconclusive (no result: POLB inh)
N#C/C(=C/c1ccc(O)c(O)c1)c1nc2ccccc2[nH]1	PI5P4K alpha inh inconclusive, WRN helicase inh-1 35µM, POLI inh inconclusive, POLK inh 10µM, Pol eta inh 3.2µM, POLB inh inconclusive | WRN helicase inh-2 6.1µM | TO displacement inactive | BLM counter 8.6µM
Cc1ccc(NN2C(=O)C=C(c3ccccc3)C2=O)cc1	WRN helicase inh-1 inconclusive, POLI inh inconclusive | WRN helicase inh-2 inactive | TO displacement inactive | BLM counter inactive
Oc1ccc(O)c(Cc2nc3ccccc3[nH]2)c1	WRN helicase inh-1 89µM | WRN helicase inh-2 22µM | TO displacement inconclusive | BLM counter 6.8µM
Cn1cnc([N+](=O)[O-])c1S(=O)(=O)Oc1cccc2ccccc12	POLI inh inconclusive (no result: POLB inh) | WRN helicase inh-2 inconclusive | TO displacement inactive | BLM counter inconclusive
CC1=NN(S(=O)(=O)c2ccc(Cl)cc2Cl)C(=O)c2ccccc2O1	none
COc1ccc2cc(C(=O)C3CCCN(C(=O)CCc4cnn(C)c4)C3)ccc2c1 (stereo unspecified)	none
Cc1ccc(S(=O)(=O)Nc2cccc(C(=O)NCCCn3ccnc3)c2)cc1F	none (no result: POLB inh)
CCCOc1ccc(C(=O)CCN2CCN(C(=O)OCC)CC2)cc1	WRN helicase inh-1 inconclusive | WRN helicase inh-2 inactive | TO displacement inactive | BLM counter inactive
CCN(CC)c1ccc(N=C2C=CC(=O)C=C2NC(C)=O)cc1	WRN helicase inh-1 18µM, POLI inh 45µM, POLK inh inconclusive (no result: POLB inh) | WRN helicase inh-2 inactive | TO displacement inactive | BLM counter inactive
CCCc1cc(CN2CCOCC2)c(O)c(CN2CCOCC2)c1O	WRN helicase inh-1 18µM (no result: POLB inh) | WRN helicase inh-2 inactive | TO displacement inactive | BLM counter inactive
COC(=O)CSc1nnc(CNc2ccc(Cl)cc2)n1-c1ccccc1	none
COc1cc(-c2cnc3c(NC=O)cc(-c4cccc(NC(C)=O)c4)cn23)cc(OC)c1OC	PI5P4K alpha inh -60, WRN helicase inh-1 25µM (no result: POLI inh, POLK inh, Pol eta inh, POLB inh) | WRN helicase inh-2 9.6µM | TO displacement inactive | BLM counter 15µM
COc1ccc(-n2c(O)c(/C=N/NS(=O)(=O)c3ccc(C)c([N+](=O)[O-])c3)c3ccccc3c2=O)cc1OC	WRN helicase inh-1 inconclusive, POLI inh inconclusive | WRN helicase inh-2 19µM | TO displacement inactive | BLM counter 22µM

High-throughput results: PubChem, National Center for Advancing Translational Sciences (NCATS)
